Assay [1] in a line: Cell Viability - LYMP2-003 (AID 965).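 Further: cells exposed to compounds for 24 h before reading; nearly all actives have a fitted effect of over 50% in size.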 The method in brief: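 Human lymphoblastoid LYMP2-003 cells, 2500/well, exposed to compounds for 24 h at 37 C in complete medium. Viability read as intracellular ATP by CellTiter-Glo luminescence; AC50 from Hill-equation fits of qHTS concentration-response data.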
A short description of assay [2]: Cell Viability - LYMP2-004 (AID 966). Further: nearly all actives have a fitted effect of over 65% in size. The method in brief:
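Luminescent ATP read-out (CellTiter-Glo, 30 min RT) after 24 hr compound exposure at 37 C; 2500 lymphoblastoid cells/well, complete medium. Decrease in ATP = cytotoxicity; AC50 from standard Hill model.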

Assay [3] in a line: Cell Viability - LYMP2-005 (AID 967). Further: series mostly up to about 92 µM. An outline of the steps:
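Human lymphoblastoid LYMP2-005 cells, 2,500 per well in complete medium, rested 5 h at 37C then compound-treated 24 h at 37C. Intracellular ATP read by CellTiter-Glo luminescence after 30 min at room temperature; AC50 from Hill-equation fits of concentration-response data.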

A short description of assay [4]: Cell Viability - LYMP2-009 (AID 968). Further: series mostly up to about 92 µM; nearly all actives have a fitted effect of over 55% in size.
Assay [5] can be described thus: Cell Viability - LYMP2-011 (AID 969). Further: nearly all actives have a fitted effect of over 60% in size. The method in brief:
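Luminescent ATP read-out (CellTiter-Glo, 30 min RT) after 24 hr compound exposure at 37 C in human lymphoblastoid cells, 2500 cells/well. Decreasing ATP indicates cytotoxicity; AC50 from standard Hill fit.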

Assay [6] is described as follows: Cell Viability - LYMP2-015 (AID 971). Further: nearly all actives have a fitted effect of over 55% in size. An outline of the steps: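 qHTS cytotoxicity: 2500 cells/well, 5 hr 37 C, compound 24 hr 37 C, CellTiter-Glo 30 min RT, luminescence. Loss of ATP = toxicity; AC50 via standard Hill fit.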
Assay [7] can be described thus: Cell Viability - LYMP2-019 (AID 973). Further: nearly all actives have a fitted effect of over 55% in size. The method in brief:
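qHTS, 1536-well; 2500 cells/well; 5 hr pre-incubation, 24 hr compound exposure, 37 C; CellTiter-Glo added, 30 min RT; luminescence read; AC50 via standard Hill equation.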

Assay [8] in a line: Cell Viability - LYMP2-021 (AID 974).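 Further: compound exposure lasts 24 hours at 37 °C; nearly all actives have a fitted effect of over 55% in size.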 The method in brief: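 ATP luminescence (CellTiter-Glo, 30 min RT) after 24 h compound exposure at 37 C; 2500 human lymphoblastoid cells/well, 5 h settle beforehand. Cytotoxicity = concentration-dependent ATP drop, AC50 by Hill fit.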
Assay [9] is described as follows: Cell Viability - LYMP2-023 (AID 975). The method in brief:
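CellTiter-Glo luminescence after 30 min at room temperature; decrease in intracellular ATP reflects toxicity. Cells: human lymphoblastoid line, 2500/well, 24 hr compound exposure at 37 C. AC50 fitted to standard Hill equation from concentration-response.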

Assay [10] in a line: Cell Viability - LYMP2-025 (AID 976). Further: series mostly up to about 92 µM. An outline of the steps: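 CellTiter-Glo luminescence (cellular ATP) after 24 h compound exposure at 37 C; LYMP2-025 human lymphoblastoid cells, 2500/well, complete medium. Tetraoctylammonium bromide positive control. AC50 by Hill equation fit of qHTS concentration-response.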
Assay [11] is described as follows: Cell Viability - LYMP2-002 (AID 977). Further: series mostly up to about 92 µM. The method in brief: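 In this qHTS viability screen, 2500 human lymphoblastoid cells per well receive compound for 24 hr at 37 C, and luciferase-based ATP luminescence gives the viability signal. Tetraoctylammonium bromide serves as positive control.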
Assay [12] is described as follows: Cell Viability - LYMP2-006 (AID 978). Further: series mostly up to about 92 µM; nearly all actives have a fitted effect of over 60% in size. An outline of the steps: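 Human lymphoblastoid cells (LYMP2-006), 2500/well in complete medium, were treated with compound for 24 hr at 37 C. Cellular ATP was read by CellTiter-Glo luminescence after 30 min, and AC50 values came from Hill-equation fits of concentration-response data.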
The nature of assay [13]: Cell Viability - LYMP2-008 (AID 980). Further: nearly all actives have a fitted effect of over 60% in size. The method in brief: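 Luminescent ATP read-out (CellTiter-Glo, 30 min RT) after 24 hr compound exposure at 37 C of human lymphoblastoid cells in complete medium. Decrease in ATP taken as cytotoxicity; AC50 derived by standard Hill fit of qHTS concentration-response data.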
Assay [14] is described as follows: Cell Viability - LYMP2-012 (AID 982).
Assay [15] can be described thus: Cell Viability - LYMP2-014 (AID 983). Further: series mostly up to about 92 µM; nearly all actives have a fitted effect of over 50% in size. The method in brief:
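2500 cells/well, 5 hr 37 C; cpd 24 hr 37 C, complete medium; CellTiter-Glo 30 min RT, luminescence; ATP loss = toxicity; AC50 via Hill eqn; tetraoctylammonium bromide positive control.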

The nature of assay [16]: Cell Viability - LYMP2-016 (AID 984). Further: nearly all actives have a fitted effect of over 55% in size. The method in brief: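 Human lymphoblastoid LYMP2-016 cells, 2500 per well, treated with compounds for 24 h at 37 C. Viability read as intracellular ATP by CellTiter-Glo luminescence after 30 min at room temperature; AC50 from Hill fits of concentration-response.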
The nature of assay [17]: Cell Viability - LYMP2-020 (AID 986). The method in brief:
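qHTS, 2500 cells/well; 5 hr then 24 hr compound exposure, 37 C; CellTiter-Glo luminescence after 30 min RT; ATP decrease taken as cytotoxicity; AC50 via Hill equation; tetraoctylammonium bromide positive control.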

Assay [18] can be described thus: Cell Viability - LYMP2-024 (AID 988). Further: nearly all actives have a fitted effect of over 60% in size. An outline of the steps: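 ATP-based luminescence (CellTiter-Glo, 30 min RT) after 24 h compound exposure at 37 C of 2500 lymphoblastoid cells/well; decrease in ATP taken as cytotoxicity. qHTS concentration-response fitted to standard Hill equation for AC50.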
A short description of assay [19]: Cell Viability - LYMP2-026 (AID 989). Further: nearly all actives have a fitted effect of over 50% in size. The method in brief:
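qHTS cytotoxicity: 2500 cells/well, 5 hr 37 C, compound 24 hr 37 C, CellTiter-Glo 30 min RT, luminescence. Tetraoctylammonium bromide positive control. AC50 via standard Hill fit.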

Assay [20] in a line: Cell Viability - LYMP1-002 - Assay at 24 hr (AID 993). An outline of the steps:
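CellTiter-Glo luminescence (intracellular ATP) after 24 h compound exposure, 37 C, in LYMP1-002 human lymphoblastoid cells; decreased ATP taken as cytotoxicity. AC50 from standard Hill fit of concentration-response curves.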

The nature of assay [21]: qHTS Assay for Identification of Small Molecule Inducers of Hypoxia Response (AID 2120; active means well fitted curve in the direction sought with a large enough effect in the signal ratio, with a control signal flat, not every such curve was filed as active; inconclusive means small, poorly fitted or top-dose-only effect, or a change in a side signal; inactive means no such curve, though single readings can be large or run the other way; the % refers to the signal ratio). The method in brief: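 Read-out: CCF4 FRET emission ratio 460nm/530nm (excitation 405nm), converted to %Activity, with AC50 fitted across a compound titration. ME-180 cells carried an HRE-driven beta-lactamase reporter; compound exposure 17 h, 37 degrees C.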
For assay [22], the target named is Estrogen receptor (Homo sapiens) (UniProt P03372). As to the kind of experiment: qHTS assay for small molecule antagonists of estrogen receptor alpha signaling (AID 588513; active means well fitted curve in the direction sought with a large enough effect in the signal ratio, with a control signal flat, not every such curve was filed as active; inconclusive means small, poorly fitted or top-dose-only effect, or effect the other way, or a change in a side signal; inactive means no such curve, though single readings can be large or run the other way; the % refers to the signal ratio; further: potency means the concentration at half of the fitted maximal effect). The method in brief: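 ER-alpha-UAS-bla GripTite HEK 293 cells in 2% charcoal/dextran-treated FBS medium; compounds titrated (1:2, duplicate), then stimulated with 0.5 nM 17-beta-estradiol for 18 h at 37C. CCF4 beta-lactamase fluorescence; Hill-fit IC50 and efficacy.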

Assay [23] has the same target. As to the kind of experiment: qHTS assay for small molecule agonists of estrogen receptor alpha signaling (AID 588514; calls by dose curve; further: potency means the concentration at half of the fitted maximal effect; nearly all actives have a fitted effect of over 70% in size). An outline of the steps: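 Read-out: CCF4 fluorescence from a beta-lactamase reporter in ER-alpha-UAS-bla HEK 293 cells after 18 hrs of compound exposure at 37 C. Normalized to 20 nM 17-beta-estradiol (100%) and DMSO (0%).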

Activity calls are given as the source filed them. Unless noted, the call rests on the fitted dose curve; in most records, active means well fitted curve in the direction sought with a large enough effect; inconclusive means small, poorly fitted or top-dose-only effect, or another doubt; inactive means no such curve, though single readings can be large; an effect the other way counts as inactive or inconclusive.

Sequence of Estrogen receptor (Homo sapiens) (P03372 whole entry, looked up): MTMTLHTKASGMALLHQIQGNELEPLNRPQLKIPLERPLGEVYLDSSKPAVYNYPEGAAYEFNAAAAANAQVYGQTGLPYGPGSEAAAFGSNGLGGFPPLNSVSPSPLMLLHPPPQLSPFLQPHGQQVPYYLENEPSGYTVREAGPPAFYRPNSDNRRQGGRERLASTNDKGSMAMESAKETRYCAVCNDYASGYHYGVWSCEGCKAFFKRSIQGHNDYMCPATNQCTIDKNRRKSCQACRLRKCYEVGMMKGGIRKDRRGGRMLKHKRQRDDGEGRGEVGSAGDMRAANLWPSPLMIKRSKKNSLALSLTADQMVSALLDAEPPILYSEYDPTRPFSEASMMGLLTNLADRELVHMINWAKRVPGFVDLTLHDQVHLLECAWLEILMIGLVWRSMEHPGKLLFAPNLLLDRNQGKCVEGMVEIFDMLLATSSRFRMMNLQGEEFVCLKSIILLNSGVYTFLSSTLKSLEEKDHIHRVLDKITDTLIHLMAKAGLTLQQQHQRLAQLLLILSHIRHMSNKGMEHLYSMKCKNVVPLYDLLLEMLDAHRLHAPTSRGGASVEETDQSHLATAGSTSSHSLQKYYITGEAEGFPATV

Take `C[C@H]1CCCC(=O)CCC/C=C/c2cc(O)cc(O)c2C(=O)O1`: the Potency entry in [1], in [2], in assay [3], in assay [4], in [5] and in assay [6] was “inactive” each time. In addition, the Potency entry in assay [7], in [8], in assay [9], in assay [10], in [11] and in assay [12] was “inactive” throughout. Besides, the Potency entry in assay [13], in assay [14], in [15], in [16], in assay [17] and in assay [18] was “inactive” in each case. The Potency result in assay [19] and in assay [20] was “inactive” each time. The compound was classed as inactive in [21]. Besides, the figures for the Potency in assay [22] and in assay [23] were 14.1 µM [inconclusive] (active) and 0.01 µM (active), respectively.

The record behind these values is PubChem BioAssay (NCATS).
